DAX1 inh-1: DAX1 (NR0B1) inhibitors, primary screen, cell-based, HEK293, Gal4-DAX1, luciferase luminescence | HEK293 Gal4-DAX1 luciferase reporter | inhibition, % at 6.75 µM | Nuclear receptor subfamily 0 group B member 1 (Homo sapiens), P51843 | AID 504766, 2011 | 340,000 compounds, 0.99% hits;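 active means inhibition above the mean over all tested compounds plus 3 SD, cut at about 4.2% in these data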;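 further: inhibition shows as a rise in luminescence from relieved DAX1 repression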
Target sequence (P51843 207-470 limits assumed): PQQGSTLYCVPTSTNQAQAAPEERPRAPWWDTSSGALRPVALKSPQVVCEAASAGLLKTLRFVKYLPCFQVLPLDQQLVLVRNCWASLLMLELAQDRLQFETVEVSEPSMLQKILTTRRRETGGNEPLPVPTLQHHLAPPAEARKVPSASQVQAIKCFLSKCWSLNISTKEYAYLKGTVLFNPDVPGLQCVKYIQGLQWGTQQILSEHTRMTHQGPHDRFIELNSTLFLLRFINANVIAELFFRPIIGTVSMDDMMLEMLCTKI
PolyA inh: polyadenylation inhibitors in yeast reporter cells, primary screen, luminescence, S. cerevisiae | S. cerevisiae SKY197-pL101 polyadenylation reporter, beta-gal luminescence; efflux-impaired pdr1/pdr3 knockout yeast; score 100 = 6 SD above DMSO | activity score, % at 12 µM | 300,000 compounds, 0.02% hits | AID 1875, 2009;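 active means lowest replicate activity score at least 50, where 100 means six control SD above control mean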;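 further: yeast exposed to compound for 9 h at 30 °C; higher score means more reporter readthrough which indicates perturbed polyadenylation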
hgDAF12 agonist: H. glycines DAF-12 receptor agonists, primary screen, cell-based, luminescence, HEK293, GAL4 fusion, UAS-luciferase | HEK293 GAL4-hgDAF12 UAS-luciferase reporter, agonist luminescence; normalized to butyrate control | AID 687014, 2013 | 370,000 compounds, 1.8% hits | Nuclear hormone receptor DAF-12 (Heterodera glycines), GAL4 fusion | activation, % at 6.8 µM;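 active means activation above a cutoff set at the mean of all screened compounds plus 3 SD, cut at about 10% in these data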
hcDAF12 agonist: H. contortus DAF-12 nuclear receptor activators, primary screen, cell-based, luminescence, HEK293, lit1-tk-luc reporter | HEK293 hcDAF-12 lit1-tk-luc reporter; 0% DMSO, 100% Δ7-dafachronic acid | activation, % at 6.8 µM | 370,000 compounds, 1.4% hits | AID 652067, 2013;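 active means activation above the mean of all tested compounds plus 3 SD, cut at about 5.5% in these data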
ssDAF12 agonist: S. stercoralis DAF-12 nuclear receptor activators, primary screen, cell-based, luminescence, HEK293, GRIP1 co-expression, lit1-tk-luc; Nuclear hormone receptor DAF-12 (Strongyloides stercoralis); HEK293 ssDAF-12/GRIP1 lit1-tk-luc reporter; % of 3 µM dafachronic acid response; activation, % at 6.8 µM; 370,000 compounds, 1% hits; AID 652126, 2013;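 active means activation above the mean over all tested compounds plus 3 SD, cut at about 0.9% in these data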
DAX1 inh-2: DAX1 (NR0B1) inhibitors on StAR promoter, primary screen, cell-based, luminescence, SF-1 (NR5A1), full-length DAX-1; HEK293T StAR-luciferase reporter, SF-1/DAX-1 repression relief; inhibition, % at 6.8 µM; 370,000 compounds, 1.1% hits;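 active means inhibition above the mean over all tested compounds plus 3 SD, cut at about 3.6% in these data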;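 further: higher inhibition means more luminescence from relief of DAX-1 repression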
A number is an active result; n = inactive; x = no result given. Sampled rows, rich in hits. Any-hit rate of the full collection: about 4.1%.

SMILES | DAX1 inh-1 | PolyA inh | hgDAF12 agonist | hcDAF12 agonist | ssDAF12 agonist | DAX1 inh-2
Cc1[nH]n(-c2ccccc2)c(=O)c1N=Nc1ccccc1 | n | n | n | 6.0 | n | n
COc1ccc2nc(NC(=O)c3ccccc3C(=O)O)sc2c1 | n | n | n | 5.7 | n | n
C#CCNC(=O)C[C@H]1C(=O)N(Cc2ccc(OC)cc2)C2=CCCC[C@@]21C(=O)OCC | x | x | n | n | n | n
COc1cccc(/C=N/NC(=O)C[n+]2ccccc2)c1OC | n | n | n | n | 2.3 | n
O=C1CCCC2=C1C1(CCCCC1)N=C(Nc1nc3ccccc3o1)N2 | n | n | n | n | n | n
Cc1ccccc1-n1c(C)nnc1SCc1nc2ccccc2s1 | n | n | n | n | n | n
Cn1c(C(=O)N2CCCC(C(=O)O)C2)cc2sccc21 (stereo not drawn) | n | n | n | n | n | n
Cc1ccc(C)c(-c2nc3ccc(N)cc3[nH]2)c1 | n | n | n | n | n | n
CC1OC(CCc2cccc(Cl)c2)Cc2[nH][nH]c(=O)c21 (stereo not drawn) | x | x | n | n | 2.0 | n
CCCC[C@H]1C2CC(OC(=O)Nc3ccc(Cl)cc3)C(C2)[C@H]2CCCCN21 (stereo partly drawn) | x | x | n | n | n | n
O=C(c1ccc(NC(=S)NCc2ccco2)cc1)N1CCCCC1 | n | n | n | n | n | n
Cc1cc(OCC(=O)N2CCC(C(N)=O)CC2)c2c(C)cc(=O)oc2c1 | 7.5 | n | n | n | n | n
OC1c2cc(Cl)ccc2-c2c(Cl)cc(Cl)cc21 (stereo not drawn) | 5.4 | x | n | n | n | n
Cc1ccccc1-c1nnc(-c2ccccc2C)o1 | n | n | 11 | n | n | n
Cc1nn(-c2ccccc2)c2sc(C(=O)NCCc3ccc(Cl)cc3)cc12 | x | x | n | n | n | n
Cc1ccc2nc(-c3ccc(NS(=O)(=O)c4ccc(F)c(F)c4)cc3)sc2c1 | n | n | 17 | 6.4 | n | 5.8
CCOc1ccc(-n2c(SCC(=O)c3ccc4ccccc4c3)nnc2-c2ccc(OC)cc2)cc1 | x | x | n | n | n | n
CC1(C(=O)NS(=O)(=O)c2ccc(F)cc2F)CCN1C(=O)C1CCCCC1 (stereo not drawn) | x | x | n | n | n | n
COc1ccc(NC(=O)C/C(C)=N/NC(=O)c2ccccn2)c(OC)c1 | n | n | 12 | n | n | n
CCCc1cc(=O)oc2cc(OC(C)C(=O)NCC3CCC(C(=O)O)CC3)ccc12 (stereo not drawn) | n | n | n | n | n | n
CN(C)C1(CNC(=O)C2CCC(=O)N(CCc3ccc(Cl)cc3)C2)CCCCC1 (stereo not drawn) | n | n | n | n | n | n
CC(c1ccccc1)n1cc(C(=O)NCCCN2CCCC2)nn1 (stereo not drawn) | x | x | n | n | n | n
O=c1[nH]ncn1-c1ccc(Br)cc1 | 5.2 | n | n | n | n | n
O=C(O)c1cccc(N2C(=O)c3ccc(Oc4ccc(Cl)cc4)cc3C2=O)c1 | 4.6 | n | n | n | n | n
O/N=C/c1ccccc1OCc1ccccc1F | n | n | n | n | n | n
SMILES | DAX1 inh-1 | PolyA inh | hgDAF12 agonist | hcDAF12 agonist | ssDAF12 agonist | DAX1 inh-2
O=C1c2cnc3nc(SCc4ccccc4)nn3c2CC2c3ccccc3CCN12 (stereo not drawn) | n | 114 | n | n | n | n
CCOc1ccccc1CN1CCNC(=O)C1CC(=O)N(C)CCC1CCOCC1 (stereo not drawn) | n | n | n | n | n | n
CC(=O)c1cc2c(cc1N/C(=N/S(=O)(=O)c1ccccc1)c1ccc(Cl)cc1)OCO2 | n | n | n | n | 1.6 | n
COc1ccc2c(c1)CCCN2C(=O)C1CCCN(S(=O)(=O)c2cccs2)C1 (stereo not drawn) | x | x | n | n | n | n
CCCCN1C(=O)/C(=C2\SC(N3CCCCC3)=NC2=O)c2ccccc21 | 4.3 | n | n | n | n | n
CCOc1ccccc1-n1nnnc1SCc1nc2ccccc2s1 | n | n | n | n | 3.6 | n
Cc1cccc2nc(CSc3ccc(Cl)cc3)cn12 | n | n | 12 | n | n | 4.2
O=C(CN1CCOCC1)NN1CC(=O)N(c2ccc(Cl)cc2)CC1=O | 5.6 | n | n | n | n | n
COc1ccc(NC(=O)C2Cc3ccccc3CN2C(=O)c2ccccc2)cn1 (stereo not drawn) | n | n | n | n | n | n
c1cncc(-c2nc(-c3ccco3)cs2)c1 | n | n | n | n | n | n
CCOc1ccc(N(C(=O)CNC(=O)c2ccco2)C(C(=O)NC2CCCC2)c2cccnc2)cc1 (stereo not drawn) | 5.9 | n | n | n | n | n
Cc1noc(C(=O)Nc2ccc(Cl)cc2)c1Cl | x | n | x | x | x | x
COc1ccc(C(=O)Nc2cc(Cl)c(Br)cc2C(=O)O)cc1 | x | x | n | n | n | x
Cc1nc(CSc2nnc(C)s2)cs1 | 4.7 | n | n | n | n | n
O=c1[nH]ncn1-c1ccccc1 | n | n | n | n | n | n
CC(=O)c1cccc(NC(=O)NC2CCCCC2)c1 | n | n | x | x | x | x
N/C(=N\N=C\c1ccc(Br)o1)c1nonc1N | 6.1 | n | 13.0 | n | n | n
Cc1oc2c(C)c3oc(=O)c(CCC(=O)NCCCN4CCCC4=O)c(C)c3cc2c1C | 4.3 | n | n | n | n | n
Cc1ccc([N+](=O)[O-])cc1S(=O)(=O)N1CCN(C)CC1 | 6.3 | n | n | n | n | n
O=S(=O)(N[C@@H]1CCCC[C@@H]1N1CCOCC1)c1ccc(Cl)cc1 | x | x | n | n | n | x
C=CCNC(=S)NNc1nc2c(c(=O)[nH]1)C1(CCCCC1)Cc1ccccc1-2 | 4.4 | n | n | n | n | n
c1ccc2c(c1)Nc1cc3ccccc3cc1S2 | n | n | n | 6.5 | n | n
Fc1ccc(-n2c(CN3CCCCC3)n[nH]c2=S)cc1 | n | n | n | n | n | n
COC(=O)c1ccc(CNC(=O)c2ccccc2C(=O)NCC2(CBr)OCCO2)cc1 | n | x | n | n | n | n
FC(F)Oc1ccc(NC(=S)N2CCc3ccccc32)cc1 | n | n | n | n | 1.4 | n
O=C(C1CCN(S(=O)(=O)c2cnc[nH]2)CC1)N1CCN(c2ccc([N+](=O)[O-])cc2)CC1 | n | n | n | n | n | n
